Compounds with a hit are over-represented: about 3.3% of the library has one in this group of screens.
MBD2 DNA inh – MBD2-methylated oligo binding inhibition; Q9UBB5; TR-FRET, MBD2 binding to methylated oligonucleotide; inhibition, % at 4.4 µM; actives 0.31% (n = 370,000); AID 686964; in the data active = inhibition above about 13%
PRMT1 inh – blocks human protein arginine methyltransferase 1 | recombinant PRMT1, activity-based probe fluorescence polarization | Q99873 | inhibition, % at 2.79 µM | actives 1.3% (n = 370,000);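 active = inhibition above about 21% made by adding two undisclosed values, limit read from the data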
Target sequence (Q99873 whole entry, looked up): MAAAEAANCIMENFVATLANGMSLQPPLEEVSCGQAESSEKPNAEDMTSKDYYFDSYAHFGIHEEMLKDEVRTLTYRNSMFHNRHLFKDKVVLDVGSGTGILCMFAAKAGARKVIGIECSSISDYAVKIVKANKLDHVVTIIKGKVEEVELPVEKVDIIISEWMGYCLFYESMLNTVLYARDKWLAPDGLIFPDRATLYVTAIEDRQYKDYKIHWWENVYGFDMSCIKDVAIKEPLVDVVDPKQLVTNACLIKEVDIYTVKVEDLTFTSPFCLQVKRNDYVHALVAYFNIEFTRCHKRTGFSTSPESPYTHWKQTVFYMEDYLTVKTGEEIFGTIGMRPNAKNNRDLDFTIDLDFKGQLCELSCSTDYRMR
UHRF1 binding – blocks human UHRF1 binding to methylated DNA. UHRF1 binding to methylated oligo, TR-FRET. inhibition, % at 4.4 µM. actives 0.75% (n = 370,000). AID 687016; in the data active = inhibition above about 21%;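 also: UHRF1 SRA domain binding a hemimethylated CpG hairpin DNA probe; 0% = median of test compound wells and 100% = reference inhibitor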
PfM18AAP inh – PfM18AAP enzyme inhibition; recombinant PfM18AAP, H-Glu-NHMec fluorogenic cleavage; inhibition, % at 7.35 µM; actives 1.2% (n = 290,000); AID 1822;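 active = inhibition above the campaign mean inhibition over all tested compounds plus 3 SD, cut at about 28% in these data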;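 also: 0% = plate median of test compound wells and 100% = 2 mM ZnCl2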
PfG6PD inh – PfG6PD (Plasmodium falciparum) enzyme inhibition; actives 0.78% (n = 350,000); PfGluPho enzyme, NADPH resazurin-diaphorase fluorescence; inhibition, % at 20 µM; AID 504690;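 active = inhibition reaching at least a set limit at 20 µM in the primary screen, cut at about 59% in these data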;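 also: 0% = DMSO wells with substrate and 100% = DMSO wells lacking glucose-6-phosphate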
* marks the source's active call; other numbers are inactive results; . = not tested or not shown; ! = not active in a repeat.

SMILES	MBD2 DNA inh	PRMT1 inh	UHRF1 binding	PfM18AAP inh	PfG6PD inh
S=c1[nH]nc(-c2ccccc2Cl)n1CC1CCCO1 (stereo not drawn)	-3	-4	5	5	11
CC(=O)Nc1ccc(C(=O)OCC(=O)N2CCCC2=O)cc1	5	-5	7	.	-14
Nc1ccc2c(O)cc(S(=O)(=O)O)cc2c1	4	.	21*	.	27
CCCS(=O)(=O)N1CCCC(C(=O)NCCCN(CC)c2cccc(C)c2)C1 (stereo not drawn)	-1	-3	-2	-3	6
COc1cc(NC(=O)c2cc(C)on2)cc(C(=O)Nc2cccc(C(F)(F)F)c2)c1	-3	0	93*!	.	42
O=S(=O)(c1ccc2c(c1)OCCO2)N1CCN(S(=O)(=O)c2c(F)cc(F)cc2F)CC1	6	5	29*	.	4
O=C(CC1(O)C(=O)N(C/C=C/c2ccccc2)c2ccccc21)c1ccccn1 (stereo not drawn)	-1	1	0	32*	3
Fc1ccccc1-c1n[nH]c(=S)n1CC1CCCO1 (stereo not drawn)	3	1	0	32*	26
CCN1CCN(c2nc3c(C)cccn3c(=O)c2/C=C(\C#N)C(=O)NCCOC)CC1	-7	23*	1	7	3
Cc1ccccc1N1CCN(C2CCCN(C(=O)c3snnc3C)C2)CC1 (stereo not drawn)	-2	3	-1	4	2
O=c1c(=O)n(CCO)n(CCO)c(=O)n1CCO	7	0	0	.	-22
CC(C)N1CCCCC(NC(=O)c2cccc(C(F)(F)F)c2)C1=O (stereo not drawn)	-2	-1	0	.	.
O=C(C1CC1)N1CCc2sccc2C1c1ccc(Cl)cc1 (stereo not drawn)	4	-3	51*	-6	4
O=C(CCN=C1NS(=O)(=O)c2ccccc21)OCC(=O)c1ccccc1	0	4	32*	.	-8
CCOc1ccc(S(=O)(=O)Nc2cccc(C(=O)NCCCN3CCCC3=O)c2)cc1	4	-1	2	.	-8
COc1cc(CNc2ccc3[nH]c(=O)[nH]c3c2)ccc1OCc1ccccc1C	5	11	1	-15	46
COC(=O)C12C=C3CC(c4ccc(C)s4)=C3C(=O)N1Cc1[nH]c3ccccc3c1C2 (stereo not drawn)	2	-3	-2	.	.
O=C1CNC(=O)/C(=C/c2ccco2)N1	0	23*	2	21	-3
Oc1cccc(/C=N/NC(=S)NCCN2CCOCC2)c1O	5	5	30*	29*	-14
COc1ccc(NC(C)=O)cc1NC(=O)CSc1nnc(-c2ccccc2)n1N	13	-2	26*	2	-12
CC1CCN(Cc2c(O)ccc3c2O/C(=C\c2ccco2)C3=O)CC1	.	.	.	7	12
Cc1ccc(Cc2c(C(C)(C)C)nc3ccc(Br)cn23)cc1	7	3	23*	.	.
CCOC(=O)NC(=O)/C(C=Nc1ccc(Cl)cc1)=C(\C)O	-5	2	0	2	14
COc1ccc(NC(=O)c2cc3c(COC(C)=O)cnc(C)c3oc2=Nc2cccc(C(=O)O)c2)c(OC)c1	.	.	.	-14	68*
O=C(CCN1C(=O)c2cccc3cccc(c23)C1=O)NCc1cccnc1	-4	-1	25*	2	1
SMILES	MBD2 DNA inh	PRMT1 inh	UHRF1 binding	PfM18AAP inh	PfG6PD inh
COc1cccc(OC)c1C(=O)NC(C)CCc1ccccc1 (stereo not drawn)	2	0	1	-1	-8
N#CC1(C#N)COC23CCCCC2C1(C#N)C(=N)O3 (stereo not drawn)	0	22*	-3	-4	12
COc1ccccc1COCC(O)CN(Cc1ccco1)Cc1ccccc1O (stereo not drawn)	1	-1	25*	6	-2
Cc1cc(C(F)(F)F)cc(NNC(=O)NC(=O)c2ccccc2Cl)n1	-2	2	2	31*	1
Cc1cccc(C)c1-n1nnnc1C1(C)CCC(=O)N1CCCn1ccnc1 (stereo not drawn)	0	-3	-2	.	.
COCCNC(=O)/C(C#N)=C/c1c(N2CCN(C)CC2)nc2c(C)cccn2c1=O	-7	4	-4	8	-20
O=S1(=O)N[C@@H](Cc2ccccc2)COc2cc(N3CCOCC3)ccc21	3	1	11	.	.
O=C(Nc1ccccn1)c1ccc2c(=O)n3c(nc2c1)CCCCC3	10	1	21*	.	28
COC(=O)[C@]12C[C@H](CC(=O)NCc3ccc(OC)c(OC)c3)C(=O)N(Cc3ccccc3)C1=C[C@H](C1CCCC1)O[C@@H]2C	-2	2	0	.	.
CC(C)(C)c1cc(C(c2cccnc2)N2CCN(CCO)CC2)cc(C(C)(C)C)c1O (stereo not drawn)	-1	22*	1	2	49
CCCC[C@H]1C2CC(OC(=O)Nc3ccccc3C)C(C2)[C@H]2CCCCN21 (stereo partly drawn)	4	-5	1	.	.
O=C(/C=C/c1ccc(Cl)cc1)Nc1ccc(N2CCCCC2)cc1	2	1	4	2	-22
CC(=O)NC1C(=O)N(CCN2CCOCC2)c2ccc(C)cc21 (stereo not drawn)	.	.	.	48*	17
O=C(O)c1c[nH]n2c(=S)ncnc12	6	2	3	.	4
Cc1ccc(C(=O)CSc2cc(C)[nH]c(=O)n2)cc1	2	11	-6	10	11
Cn1nc(C(F)(F)F)c(C#N)c1N1CCN(c2ccccn2)CC1	9	-2	23*	-7	6
O=C1c2ccccc2NC2(CCCCC2)N1N=C1CCCCC1	-1	0	3	-5	1
CC(=O)Nc1ccc2oc(-c3ccccc3)nc2c1	2	0	23*	-13	-5
Cc1[nH]n(-c2ccccc2)c(=O)c1C(C[N+](=O)[O-])c1ccc(Br)cc1 (stereo not drawn)	-2	2	-5	30*	2
COC(=O)[C@]12C[C@H](CC(=O)NCc3ccccc3)C(=O)N(CCc3ccc(OC)c(OC)c3)C1=C[C@H](C(C)C)O[C@@H]2C1CC1	3	2	0	.	.
Cc1ccc2c(c1)c1nnc(SCC(=O)N3CCN(c4ccc(F)cc4)CC3)nc1n2CC(=O)O	-10	22*	7	9	25
CC(=O)N(c1ccc2oc(=O)sc2c1)S(=O)(=O)c1cccc2cccnc12	7	91*	-1	14	13
COc1ccc(OC)c(S(=O)(=O)N2CCN(C(=O)NC3CCCCC3)CC2)c1	4	0	-1	.	-9
COc1ccc(Nc2nc(=O)c3cc([N+](=O)[O-])ccc3s2)cc1	7	-1	25*	-1	18

Screens: PubChem, several laboratories
